# KB-3-1 tox: qHTS assay for MDR1-selective chemotherapeutics: Primary screen using the parental adenocarcinoma cell KB-3-1; KB-3-1 viability, CellTiter-Glo ATP luminescence, 72 h; Potency, µM (doses to about 46.1 µM), most hits filed as cytotoxic; hit rate 1.4% among 400,000; further: nearly all actives have a fitted effect of over 60% in size
#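 Cells are dispensed, compounds pinned in, plates held at 37 °C for 72 h, then CellTiter-Glo is added and luminescence read after 10 minutes. Cell line: parental KB-3-1 in phenol-red-free DMEM, 10% FBS.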
# ATXN2 expr inh: Primary qHTS for Inhibitors of ATXN expression. HEK-293 ATXN2-luciferase reporter, luminescence, 24 h. Potency, µM (highest dose often 57 µM), most hits filed as inhibitors. hit rate 0.72% among 360,000. AID 1745845, 2022; further: nearly all actives have a fitted effect of over 55% in size
#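 qHTS (up to 57 uM final) was run with 24 h compound exposure of reporter cells at 37 °C. Each well was multiplexed: SteadyGlo luminescence measured ATXN2-luciferase expression after a fluorogenic Gly-Phe-AFC viability readout (25 uM final).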
# ATXN viability: Viability Counterscreen for Primary qHTS for Inhibitors of ATXN expression. S2 cells (HEK-293 line with an ATXN2-luciferase reporter) viability, CellTiter-Fluor protease fluorescence, 24 h. Potency, µM (doses to about 56.7 µM), actives largely listed as cytotoxic. hit rate 0.49% among 400,000. AID 651635, 2014; further: nearly all actives have a fitted effect of over 40% in size
# KB-V1 MDR tox: qHTS assay for MDR1-selective chemotherapeutics: Primary screen using the drug-selected MDR subline cells KB-V1; KB-V1 MDR cells viability, CellTiter-Glo, 72 h; hit rate 3.4% among 400,000; Potency, µM (doses to about 46.1 µM), most hits filed as cytotoxic; AID 1347076, 2019; further: nearly all actives have a fitted effect of over 60% in size
#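 qHTS viability screen in drug-selected KB-V1 MDR cells: 72 h compound treatment at 37 degrees C, ATP luminescence end point.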
# HT1080 IDH1KD tx: qHTS for induction of synthetic lethality in tumor cells producing 2HG: qHTS for the HT-1080-IDH1KD cell line; Potency, µM (top dose mostly 46.1 µM), usual class: cytotoxic; hit rate 2% among 360,000; HT-1080 IDH1 knockdown viability, ATP luminescence, 48 h
#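 Assay cells: HT-1080 with IDH1 knockdown, 750 per well, RPMI/5% FBS. Exposure: 48 h at 37 °C following 2 h pre-incubation. Read: CellTiter-Glo luminescence; fitted concentration-response, curve class assigned.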
# HT1080NT lethal: qHTS for induction of synthetic lethality in tumor cells producing 2HG: qHTS for the HT-1080-NT fibrosarcoma cell line; HT-1080-NT fibrosarcoma viability, CellTiter-Glo ATP luminescence, 48 h; Potency, µM (titrated, usually from 46.1 µM), most hits filed as cytotoxic; hit rate 1.6% among 360,000;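 further: NT is the 2HG producing partner of a matched IDH1 knockdown line; nearly all actives have a fitted effect of over 55% in size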
#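 Viability of the 2HG-overproducing fibrosarcoma line after 48 hours of compound exposure at 37 degrees C was determined by luminescence with CellTiter-Glo, and concentration-effect curves were then fitted and categorized.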
# Numbers stand for hits; n = inactive; u = inconclusive; x = not tested or not shown; ! = a repeat was not active; [ ] = another dose, or the depositor's remark. This is a sample that favours compounds with a hit; in the whole collection about 6.2% have one here. The call rests on the fitted dose curve; in most records, active means well fitted curve in the direction sought with a large enough effect; inconclusive means small, poorly fitted or top-dose-only effect, or another doubt; inactive means no such curve, though single readings can be large; an effect the other way counts as inactive or inconclusive.
SMILES,KB-3-1 tox,ATXN2 expr inh,ATXN viability,KB-V1 MDR tox,HT1080 IDH1KD tx,HT1080NT lethal
CCOc1ccc(C(=O)c2cn(CC(=O)Nc3cc(OC)cc(OC)c3)c3ccc(F)cc3c2=O)cc1,n,n,n,n,x,x
O=C(CSc1nnc(-c2ccccn2)n1Cc1ccco1)c1ccccc1,n,n,n,u,n,n
COc1ccc(-n2c(=O)[nH]cc(C(=O)Nc3ccc4c(c3)OCO4)c2=O)cc1OC,n,n,n,n,n,n
Cc1ccc(S(=O)(=O)Nc2cccc3ncccc23)s1,5.8µM,u,u,u,u,u
CC(O)(CS(=O)(=O)Cc1ccccc1)c1ccc(Cl)cc1 (centres undefined),n,x,n,n,n,n
NC1=NC(=Nc2ccc(Br)cc2)c2ccccc21,u,n[11.3 µM],n,n,13µM,23.1µM
Cc1nc(N2CCN(Cc3ccccc3)CC2)nc2c1C(=O)CC(c1ccco1)C2 (centres undefined),u,n,n,8.2µM,n,n
CCOC(=O)C1=C(C)N=c2sc(=Cc3cc(Cl)c(OCC(=O)O)c(Cl)c3)c(=O)n2C1c1cccc(OC)c1 (centres undefined),n,n,n,n,20.6µM,25.9µM
O=C(Nc1cc(Cl)cc(Cl)c1)c1cccc(OC(F)F)c1,13µM,u,n,16µM,n,n
Cc1ncc2c(c1CNC(=O)c1ccccc1F)CCN(C(=O)c1[nH]c3ccc(Cl)cc3c1C)C2,x,x,n,x,x,x
CCCn1c(SCC(=O)c2cc(C)n(-c3ccc4c(c3)OCO4)c2C)n[nH]c1=O,11.6µM,n,n,2.91µM,n,n
COc1cc(C(CCN2CCCCC2)c2c(OC)cc(OC)c3c(-c4ccccc4)cc(=O)oc23)cc(OC)c1OC (centres undefined),u,u,25µM,u,n,n
Cc1nn(C)c2c1c(-c1ccccc1)cc(=O)n2C(C)C(=O)NCc1ccc(F)cc1 (centres undefined),n,n,u,n,x,x
Nn1cnnc1N/N=C\c1ccc(-c2ccccc2[N+](=O)[O-])o1,7.3µM,n,u,2.1µM,n,n
CCN1C(=O)/C(=C/c2cccs2)SC1=Nc1ccc(OC)cc1,n,n,u,n,n,n
OB(O)c1cc2ccccc2o1,u,x,x,n,x,x
Cc1ccc(S(=O)(=O)N(C)CCCC(=O)Nc2ccccn2)cc1,n,n,n,n,n,n
O=C(CCCc1nc2ccccc2s1)N1CCN(c2ccccc2)CC1,n,n,n,n,n,n
CCC(c1nnnn1CS(=O)(=O)c1ccc(C)cc1)N1CCN(c2nc3ccccc3s2)CC1 (centres undefined),n,n,n,4.1µM,n,n
CCCCn1c(O)c(N=NC(=O)c2ccco2)c2ccccc21,n,n,n,16µM,n,n
CC(C)(C)OC(=O)N1CCC(c2c(C(=O)NCC3CCN(C4CCCC4)C3)cnn2-c2ccccc2)CC1 (centres undefined),n,n,n,u,n,n
Cc1nnc(N2CCOCC2)c2nn(-c3cccc(Cl)c3)c(C)c12,n,n,n,3.7µM,n,n
CC(C)(C)OC(=O)C(Cc1ccc(OC(C)(C)C)cc1)NC(=O)CNC(=O)OCc1ccccc1 (centres undefined),u,n,n,2.9µM,n,n
O=C1C=CC(=O)C(CNc2ccc(C(=O)OCc3ccccc3)cc2)=C1,20.6µM,n,x,20.6µM,10.3µM,16.4µM
CCC1=C(c2ccc(C)cc2)S(=O)(=O)N=C1N1CCC(C(=O)NCCc2ccc(Cl)cc2)CC1,15µM,x,x,n,x,x
SMILES,KB-3-1 tox,ATXN2 expr inh,ATXN viability,KB-V1 MDR tox,HT1080 IDH1KD tx,HT1080NT lethal
Cc1nn2c(CN(C(=O)CN3CCOCC3)c3ccccc3)nnc2c2ccccc12,n,n,n,n,n,n
O=C1CC(=O)N(CCNc2ncc(C(F)(F)F)cc2Cl)C(=O)N1,n,n,n,n,n,n
CCOC(=O)c1sc(NC(=O)c2ccc(OC(C)=O)cc2)nc1C,u,n,n,10µM,29µM,n
CCOC(=O)C(C)n1nc(C)c2sc3ccccc3c2c1=O (centres undefined),n,n,n,21µM,n,n
COc1cccc(C2(CC(=O)N3CCCOc4c(cccc4OC)C3)CC(=O)N(C)C2=O)c1 (centres undefined),x,x,n,x,x,x
Cc1ccc(N(C)S(=O)(=O)c2cccc(C(=O)N(C)Cc3cnn(-c4ccccc4)c3)c2)cc1,n,n,u,5.8µM,u,n
COc1ccc(-c2nnc(SCc3c(C)noc3C)n2N)cc1OC,n,n,n,7.3µM,n,n
CC(C)C1N=C2c3ccccc3N=C(SCc3cc(=O)n4cc(Cl)ccc4n3)N2C1=O (centres undefined),u,n,n,23µM,n,n
O=C(C[C@H]1C(=O)N(c2ccccc2)C[C@@H]1Cc1ccccc1)Nc1ccccc1,23µM!,n,n,9.2µM!,n,n
O=C(NC(c1ccc(-c2ccccc2)cc1)c1cnccn1)C1CCN(CCCOc2ccccc2)CC1 (centres undefined),u,u,31.6µM,n,9.2µM,u
COc1cc(OC)cc(-c2ncc3ccccn23)c1,21µM,n,n,u,n,n
O=C(CCN1CCN(Cc2ccccc2)CC1)Nc1cccc(Cl)c1,n,n,n,23µM,n,n
COc1ccc(Nc2oc(COc3ccc(OC)cc3)nc2C#N)cc1,n,14µM,n,n,n,n
Cc1oc(C(C)(C)C)cc1C(=O)Nc1ccc2c(c1)OCO2,n,n,n,n,n,n
Clc1ccccc1/C=C/c1nc(-c2ccccn2)no1,n,5.01µM,n,n,n,n
COC(=O)CSC1=C(C#N)C(c2ccc(C(C)C)cc2)CC(=O)N1 (centres undefined),n,n,n,n,n,n
COc1ccc(C)cc1S(=O)(=O)N1CCCCCC1,n,n,n,n,n,n
CC(=O)NCCc1nc2ccccc2n1CCCCOc1ccc(Cl)cc1,n,u,u,n,x,x
CCOC(=O)C1CCCCN1C(=O)c1cnn(-c2nccc(-c3cc(C)sc3C)n2)c1C1CC1 (centres undefined),x,x,n,x,x,x
COc1ccc(OC)c(Nc2cc(C(=O)NCCCN3CCOCC3)c3ccccc3n2)c1,n,n,n,18µM,u,n
COc1ccc(S(=O)(=O)Nc2cccc(Cl)c2)cc1OC,n,x,x,n,n,n
Cc1cccc(C(=O)NC(=S)Nc2ccc(S(=O)(=O)N3CCN(C)CC3)cc2)c1,n,n,n,n,n,n
CC(=O)c1cn(CC(=O)Nc2ccc(C)c(C)c2)c2ccccc12,n,n[11.3 µM],n,n,n,n
CC(C)C(=O)Nc1cccc(C(F)(F)F)c1,x,n,n,x,x,x
COc1ccc(CCNC(=O)C(=O)Nc2ccc(C)c(C)c2)cc1OC,n,n,n,n,x,x

# High-throughput results as filed in PubChem.
